# Legend:
# Assay in all cases: DAPPL (digital affinity profiling via proximity ligation, sequencing); 10 mM Tris-HCl pH 7.5, 50 mM NaCl, 1 mM DTT, 4% glycerol, room temperature, 30 min; GST-TFs on glutathione beads, 16-mer random dsDNA library, 0.1% formaldehyde crosslink after washing; high values mean tight binding
# Conditions in all cases: protein: recombinant; tags: N-terminal GST; dsDNA, one strand shown
# ETV2 = biological target: T1, ETV2 (Homo sapiens, UniProt O00321 1-342)
# T1 sequence: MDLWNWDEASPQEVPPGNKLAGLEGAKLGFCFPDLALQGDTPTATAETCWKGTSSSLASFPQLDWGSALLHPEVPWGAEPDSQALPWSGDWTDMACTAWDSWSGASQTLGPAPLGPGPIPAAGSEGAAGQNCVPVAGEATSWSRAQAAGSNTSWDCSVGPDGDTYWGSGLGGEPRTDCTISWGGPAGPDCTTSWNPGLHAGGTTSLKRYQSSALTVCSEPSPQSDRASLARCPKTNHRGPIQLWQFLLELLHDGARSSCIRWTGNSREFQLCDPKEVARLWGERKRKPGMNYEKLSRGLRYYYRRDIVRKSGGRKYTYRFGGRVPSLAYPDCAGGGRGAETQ
# How it was run: (§1)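 The binding signal reported is, for every hexamer, its read frequency for a factor over its read frequency for the tag-only sample. Reads came from pools of yeast-expressed, GST-fused human transcription factors on glutathione beads, barcoded with DNA and mixed with that sample, which were incubated with 200 nmole of a random double-stranded 16-mer DNA library in Tris/NaCl/DTT/glycerol buffer at room temperature for 30 min. After washing, the pools were crosslinked with 0.1% formaldehyde, proximity-ligated with BsaI/T4 ligase for 1 h at 37 °C, PCR-amplified and sequenced on an Illumina NextSeq500.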
# ELF3 = biological target: T2, ELF3 (Homo sapiens, UniProt P78545 1-371)
# T2 sequence: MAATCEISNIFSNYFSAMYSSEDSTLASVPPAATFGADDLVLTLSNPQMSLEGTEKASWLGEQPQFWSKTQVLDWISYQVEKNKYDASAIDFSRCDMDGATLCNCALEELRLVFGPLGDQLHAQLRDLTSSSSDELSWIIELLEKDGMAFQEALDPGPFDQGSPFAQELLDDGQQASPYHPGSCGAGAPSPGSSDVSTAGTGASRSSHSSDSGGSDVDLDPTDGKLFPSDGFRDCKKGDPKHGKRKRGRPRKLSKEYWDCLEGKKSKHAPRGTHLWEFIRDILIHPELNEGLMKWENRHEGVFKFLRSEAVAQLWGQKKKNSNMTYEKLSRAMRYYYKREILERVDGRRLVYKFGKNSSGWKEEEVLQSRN
# How it was run: as §1
# ETV1 = ETV1 (Homo sapiens, UniProt P50549 1-477)
# How it was run: as §1
# ERF = biological target: T3, ERF (Homo sapiens, UniProt P50548 1-548)
# T3 sequence: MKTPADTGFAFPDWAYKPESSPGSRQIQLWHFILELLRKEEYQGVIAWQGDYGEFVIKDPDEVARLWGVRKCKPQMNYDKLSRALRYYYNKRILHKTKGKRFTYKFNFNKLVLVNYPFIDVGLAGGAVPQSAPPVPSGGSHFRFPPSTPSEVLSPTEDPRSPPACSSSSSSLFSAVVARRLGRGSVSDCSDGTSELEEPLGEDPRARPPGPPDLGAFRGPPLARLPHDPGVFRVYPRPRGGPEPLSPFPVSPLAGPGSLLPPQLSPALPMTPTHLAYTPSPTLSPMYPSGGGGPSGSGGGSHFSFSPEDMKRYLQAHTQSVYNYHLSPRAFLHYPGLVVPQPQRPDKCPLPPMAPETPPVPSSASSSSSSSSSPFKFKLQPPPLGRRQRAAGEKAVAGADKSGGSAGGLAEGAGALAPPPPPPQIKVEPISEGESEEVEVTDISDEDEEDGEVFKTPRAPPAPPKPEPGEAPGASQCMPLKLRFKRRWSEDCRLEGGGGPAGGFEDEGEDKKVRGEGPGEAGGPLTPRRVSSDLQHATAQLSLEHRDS
# How it was run: as §1
# ETV3L = biological target: T4, ETV3L (Homo sapiens, UniProt Q6ZN32 1-361)
# T4 sequence: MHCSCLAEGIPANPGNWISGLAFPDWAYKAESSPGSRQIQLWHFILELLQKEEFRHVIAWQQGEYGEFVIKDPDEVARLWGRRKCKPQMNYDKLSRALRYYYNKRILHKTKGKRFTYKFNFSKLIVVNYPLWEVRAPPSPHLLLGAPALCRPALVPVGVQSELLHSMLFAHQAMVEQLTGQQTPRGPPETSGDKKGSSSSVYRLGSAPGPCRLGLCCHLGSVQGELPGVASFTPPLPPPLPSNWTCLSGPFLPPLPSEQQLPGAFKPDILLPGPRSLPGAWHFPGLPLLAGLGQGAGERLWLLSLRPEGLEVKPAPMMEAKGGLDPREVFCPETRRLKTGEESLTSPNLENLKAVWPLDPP
# How it was run: as §1
# ETS2 = biological target: T5, ETS2 (Homo sapiens, UniProt P15036 1-469)
# T5 sequence: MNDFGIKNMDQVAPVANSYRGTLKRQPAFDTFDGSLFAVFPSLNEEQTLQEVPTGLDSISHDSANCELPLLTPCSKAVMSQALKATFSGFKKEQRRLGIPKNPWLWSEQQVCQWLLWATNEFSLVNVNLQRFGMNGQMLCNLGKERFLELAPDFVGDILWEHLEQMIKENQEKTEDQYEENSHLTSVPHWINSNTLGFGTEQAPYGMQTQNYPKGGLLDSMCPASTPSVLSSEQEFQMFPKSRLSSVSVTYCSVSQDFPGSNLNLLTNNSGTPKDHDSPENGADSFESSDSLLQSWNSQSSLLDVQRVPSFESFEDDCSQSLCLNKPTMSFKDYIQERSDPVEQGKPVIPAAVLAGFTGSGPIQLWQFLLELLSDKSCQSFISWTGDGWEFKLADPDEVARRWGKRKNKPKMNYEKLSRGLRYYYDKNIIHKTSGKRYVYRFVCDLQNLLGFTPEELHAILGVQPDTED
# How it was run: as §1
# SPDEF = biological target: T6, SPDEF (Homo sapiens, UniProt O95238 1-335)
# T6 sequence: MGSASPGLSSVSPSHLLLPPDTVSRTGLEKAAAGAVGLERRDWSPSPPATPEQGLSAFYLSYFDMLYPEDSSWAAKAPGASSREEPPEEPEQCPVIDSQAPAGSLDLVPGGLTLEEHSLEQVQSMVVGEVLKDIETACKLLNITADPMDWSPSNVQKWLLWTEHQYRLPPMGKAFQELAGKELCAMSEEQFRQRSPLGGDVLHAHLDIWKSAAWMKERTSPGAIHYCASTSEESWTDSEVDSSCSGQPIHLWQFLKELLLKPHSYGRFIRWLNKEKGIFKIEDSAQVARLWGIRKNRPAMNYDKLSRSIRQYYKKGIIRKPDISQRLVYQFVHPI
# How it was run: as §1
# ETV7 = biological target: T7, ETV7 (Homo sapiens, UniProt Q9Y603 1-341)
# T7 sequence: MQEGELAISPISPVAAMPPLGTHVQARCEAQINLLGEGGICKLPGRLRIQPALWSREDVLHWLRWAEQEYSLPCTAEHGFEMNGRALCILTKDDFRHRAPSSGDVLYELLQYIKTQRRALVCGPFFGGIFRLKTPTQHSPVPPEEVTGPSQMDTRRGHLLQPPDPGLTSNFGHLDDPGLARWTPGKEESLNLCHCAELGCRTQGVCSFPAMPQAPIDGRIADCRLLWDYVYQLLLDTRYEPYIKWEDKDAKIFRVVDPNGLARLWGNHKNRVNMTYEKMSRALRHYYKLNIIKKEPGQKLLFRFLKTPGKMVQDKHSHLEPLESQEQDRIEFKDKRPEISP
# How it was run: as §1
# ETV3 = biological target: T8, ETV3 (Homo sapiens, UniProt P41162-2 1-143)
# T8 sequence: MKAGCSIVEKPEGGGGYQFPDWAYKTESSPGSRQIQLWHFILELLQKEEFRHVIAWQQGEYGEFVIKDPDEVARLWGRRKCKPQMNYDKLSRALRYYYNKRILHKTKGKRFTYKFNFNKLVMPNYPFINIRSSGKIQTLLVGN
# How it was run: as §1
# ETV6 = ETV6 (Homo sapiens, UniProt P41212 1-452)
# How it was run: as §1
# Chain of ETV1 (P50549 whole entry): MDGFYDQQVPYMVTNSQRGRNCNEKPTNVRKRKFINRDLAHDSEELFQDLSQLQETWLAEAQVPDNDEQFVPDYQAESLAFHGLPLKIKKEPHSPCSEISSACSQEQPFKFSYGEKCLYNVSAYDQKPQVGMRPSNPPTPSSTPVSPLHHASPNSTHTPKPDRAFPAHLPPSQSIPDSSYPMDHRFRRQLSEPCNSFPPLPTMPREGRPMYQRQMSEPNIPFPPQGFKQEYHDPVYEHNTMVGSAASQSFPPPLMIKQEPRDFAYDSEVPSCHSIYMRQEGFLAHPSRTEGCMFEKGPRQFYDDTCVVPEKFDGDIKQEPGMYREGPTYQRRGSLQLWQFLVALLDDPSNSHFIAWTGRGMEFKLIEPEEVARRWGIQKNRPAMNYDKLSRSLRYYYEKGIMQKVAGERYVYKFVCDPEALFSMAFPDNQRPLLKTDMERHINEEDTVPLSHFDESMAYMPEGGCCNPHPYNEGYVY
# Chain of ETV6 (P41212 whole entry): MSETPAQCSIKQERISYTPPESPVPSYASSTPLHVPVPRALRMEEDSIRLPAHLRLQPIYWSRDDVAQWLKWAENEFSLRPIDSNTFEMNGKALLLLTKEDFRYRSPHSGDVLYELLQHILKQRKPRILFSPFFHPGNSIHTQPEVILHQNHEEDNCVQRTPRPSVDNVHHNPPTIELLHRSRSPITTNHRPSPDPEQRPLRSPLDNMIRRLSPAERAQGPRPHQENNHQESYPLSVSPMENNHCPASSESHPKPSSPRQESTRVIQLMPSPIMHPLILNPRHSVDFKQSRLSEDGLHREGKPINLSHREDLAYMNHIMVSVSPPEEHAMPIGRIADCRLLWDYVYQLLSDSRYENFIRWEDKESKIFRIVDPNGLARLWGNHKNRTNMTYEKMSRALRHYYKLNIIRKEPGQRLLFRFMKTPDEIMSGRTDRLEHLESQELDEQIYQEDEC
sequence,measurement,setting,value
CGTAAA,binding signal,ETV2,"1.21 fold enrichment (6-mer frequency, TF over GST control)"
same,binding signal,ELF3,"1.12 fold enrichment (6-mer frequency, TF over GST control)"
same,binding signal,ETV1,"1 fold enrichment (6-mer frequency, TF over GST control)"
same,binding signal,ERF,"1.09 fold enrichment (6-mer frequency, TF over GST control)"
same,binding signal,ETV3L,"1.09 fold enrichment (6-mer frequency, TF over GST control)"
same,binding signal,ETS2,"1.14 fold enrichment (6-mer frequency, TF over GST control)"
same,binding signal,SPDEF,"1.09 fold enrichment (6-mer frequency, TF over GST control)"
same,binding signal,ETV7,"1.08 fold enrichment (6-mer frequency, TF over GST control)"
same,binding signal,ETV3,"1.14 fold enrichment (6-mer frequency, TF over GST control)"
same,binding signal,ETV6,"1.17 fold enrichment (6-mer frequency, TF over GST control)"

# Source: article PMC7862700, “An all-to-all approach to the identification of sequence-specific readers for epigenetic DNA modifications on cytosine”
